Experimental findings from PubChem BioAssay (EPA / NIEHS) are described below.

The source made the active and inactive calls. How the source made its calls: active means hit-call score of the fitted dose curve at least 0.9, where 1 is the maximum; inactive means score below 0.9.

Tested on in one assay: not listed separately
The assay is described as follows: ATG_M_32_CIS: Attagene CIS-FACTORIAL HepG2 Assay for M32 Transcription Factor (Internal Marker) (AID 2282949).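 Further: background control marker of the multiplexed CIS panel rather than a real target.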 The following applies: HepG2 Attagene cis-factorial M32 reporter, mRNA; actives raise or lower the signal. Put shortly:
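Following 24 h chemical exposure of HepG2 cells transiently expressing cis-promoter reporter constructs, reporter transcript levels were determined by RT-PCR with fluorescent labelling and capillary electrophoresis, then fitted bidirectionally against DMSO.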
Consider `COc1cccc(O)c1`, for which the molecule was classed as inactive.
As for `FC(F)(F)C1(F)C(F)(F)C(F)(F)C(F)(F)C1(F)F`, the call was inactive.
Take `C=CC(=O)OCCC(F)(F)C(F)(F)C(F)(F)C(F)(F)C(F)(F)C(F)(F)C(F)(F)C(F)(F)F`: the molecule was classed as inactive.
In the case of `CCCCCc1ccc(O)cc1`, the molecule was called inactive.
In the case of `O=C1OC(=O)c2cc(-c3ccc4c(c3)C(=O)OC4=O)ccc21`, the molecule was classed as inactive.
On to `FC(F)(F)C(F)(F)C(F)(F)C(F)(F)I`, for which the molecule was called inactive.
Still for that read-out and setting: as for `OCCN1CN(CCO)CN(CCO)C1`, the entry is “inactive”; as for `Oc1c(Cl)cc(Cl)cc1Sc1cc(Cl)cc(Cl)c1O`, “inactive”.
For the molecule `COc1cc([N+](=O)[O-])ccc1N`, the molecule was classed as inactive.
As for `CC(C)(c1ccc(Oc2ccc(N)cc2)cc1)c1ccc(Oc2ccc(N)cc2)cc1`, the molecule was classed as inactive.
As to `CCCC=O`, the molecule was classed as inactive.
Same read-out and setting: next, `CCCCCCCCC(C)=O`: “inactive”; `NC(C(F)(F)F)C(F)(F)F`: “inactive”.
Regarding `Cc1ccc(C)c(S(=O)(=O)O)c1`, the result was inactive.

Tested on in the next assay: not listed separately
The assay is described as follows: ATG_M_06_CIS: Attagene CIS-FACTORIAL HepG2 Assay for M06 Transcription Factor (Internal Marker) (AID 2282950). The following applies: HepG2 Attagene CIS-FACTORIAL M06 internal marker reporter; actives raise or lower the signal. An outline of the steps:
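Steps: transfect HepG2 with multiplexed cis-element reporter constructs; dose chemical 24 h; extract RNA with DNase treatment; reverse-transcribe, PCR-amplify, 6-FAM label, HpaI digest; separate fragments by capillary electrophoresis. Activity fitted both directions versus DMSO.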
Turning to `O=c1cc(-c2ccccc2)oc2ccc3ccccc3c12`, the result was inactive.
`O=C(Nc1ccc(Cl)c(Cl)c1)c1cc(Cl)cc(Cl)c1O`: the result was inactive.
Regarding `c1ccc2c(c1)CCC2`, the call was inactive.
In the case of `O=C1Cc2ccccc2N1c1c(Cl)cccc1Cl`, the molecule was classed as inactive.
As for `Clc1ccc(Nc2nnc(Cc3ccncc3)c3ccccc23)cc1`, the call was inactive.
Regarding `Brc1cc(Br)c(Oc2c(Br)cc(Br)c(Br)c2Br)cc1Br`, the result was inactive.
As to `C=CC(=O)OCCC(F)(F)C(F)(F)C(F)(F)C(F)(F)C(F)(F)C(F)(F)F`, the molecule was called inactive.
On to `O=C(C=C(O)C(F)(F)F)C(F)(F)F`, for which the molecule was called inactive.
Take `Nc1cc(Cl)c(-c2cc(Cl)c(N)cc2Cl)cc1Cl`: the outcome was inactive.
Take `CCC(=O)C=Cc1ccc(OC)cc1`: the call was inactive.
Same read-out and setting: next, `COC(O)c1ccccc1` (stereo not given): “inactive”.
Regarding `CC1CCC(C(=O)O)CC1` (stereo not given), the molecule was classed as inactive.
Turning to `CC1CNCC(C)O1` (stereo not given), the molecule was classed as inactive.
On to `Cc1ccc(N=Nc2c(O)ccc3ccccc23)c(C)c1`, for which the call was inactive.
As to `Nc1ccc(O)c(C(=O)O)c1`, the result was inactive.
As to `Cc1[nH]nc2c1N=C(c1ccccc1Cl)c1cc([N+](=O)[O-])ccc1N2`, the call was inactive.
Same read-out and setting: next, `O=C(O)C(=O)O`: “inactive”.
Consider `CCc1cccc(CC)c1N(COC)C(=O)CS(=O)(=O)O`, for which the result was inactive.
As to `Clc1ccc2c(Cl)ccnc2c1`, the call was inactive.
Consider `COC1=CC(=O)C[C@@H](C)[C@]12Oc1c(Cl)c(OC)cc(OC)c1C2=O`, for which the molecule was called inactive.
On the same count and under the same terms, as for `O=C(Nc1cccc([N+](=O)[O-])c1)c1cc2ccccc2cc1O`, the entry is “inactive”; as for `CCc1cccc(CC)c1NC(=O)C(=O)O`, “inactive”.
With `O=CC(F)(F)C(F)(F)C(F)(F)F`, the call was inactive.
The same measure, in the same setting: next, `CCCCCCc1ccc(N)cc1`: “inactive”; `COc1cccc(O)c1`: “inactive”.
Same read-out and setting: as for `FC(F)(F)C1(F)C(F)(F)C(F)(F)C(F)(F)C1(F)F`, the entry is “inactive”; as for `C=CC(=O)OCCC(F)(F)C(F)(F)C(F)(F)C(F)(F)C(F)(F)C(F)(F)C(F)(F)C(F)(F)F`, “inactive”.
As to `CCCCCc1ccc(O)cc1`, the call was inactive.
Turning to `O=C1OC(=O)c2cc(-c3ccc4c(c3)C(=O)OC4=O)ccc21`, the molecule was classed as inactive.
Still for that read-out and setting: as for `FC(F)(F)C(F)(F)C(F)(F)C(F)(F)I`, the entry is “inactive”; as for `OCCN1CN(CCO)CN(CCO)C1`, “inactive”.
For the molecule `Oc1c(Cl)cc(Cl)cc1Sc1cc(Cl)cc(Cl)c1O`, the call was inactive.
As to `COc1cc([N+](=O)[O-])ccc1N`, the result was inactive.
With `CC(C)(c1ccc(Oc2ccc(N)cc2)cc1)c1ccc(Oc2ccc(N)cc2)cc1`, the molecule was classed as inactive.
For the molecule `CCCC=O`, the result was inactive.
Take `CCCCCCCCC(C)=O`: the molecule was called inactive.
With `NC(C(F)(F)F)C(F)(F)F`, the result was inactive.
Same read-out and setting: as for `Cc1ccc(C)c(S(=O)(=O)O)c1`, the entry is “inactive”.

In another assay the target is Hypoxia-inducible factor 1-alpha (Homo sapiens) (UniProt Q16665). Nature of the assay: ATG_HIF1a_CIS: Attagene CIS-FACTORIAL HepG2 Assay for human Hypoxia Inducible Factor 1 (HIF1A) (AID 2282951). Particulars: HepG2 Attagene cis-factorial HIF1a reporter transcription; actives raise or lower the signal. An outline of the steps: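 Fluorescence intensity of capillary-separated, 6-FAM-labelled reporter amplicons gives mRNA induction in HepG2 cells carrying transfected cis-promoter reporter units; cells exposed 24 h, responses fitted up or down from DMSO.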
Hypoxia-inducible factor 1-alpha (Homo sapiens), sequence (Q16665 whole entry, looked up): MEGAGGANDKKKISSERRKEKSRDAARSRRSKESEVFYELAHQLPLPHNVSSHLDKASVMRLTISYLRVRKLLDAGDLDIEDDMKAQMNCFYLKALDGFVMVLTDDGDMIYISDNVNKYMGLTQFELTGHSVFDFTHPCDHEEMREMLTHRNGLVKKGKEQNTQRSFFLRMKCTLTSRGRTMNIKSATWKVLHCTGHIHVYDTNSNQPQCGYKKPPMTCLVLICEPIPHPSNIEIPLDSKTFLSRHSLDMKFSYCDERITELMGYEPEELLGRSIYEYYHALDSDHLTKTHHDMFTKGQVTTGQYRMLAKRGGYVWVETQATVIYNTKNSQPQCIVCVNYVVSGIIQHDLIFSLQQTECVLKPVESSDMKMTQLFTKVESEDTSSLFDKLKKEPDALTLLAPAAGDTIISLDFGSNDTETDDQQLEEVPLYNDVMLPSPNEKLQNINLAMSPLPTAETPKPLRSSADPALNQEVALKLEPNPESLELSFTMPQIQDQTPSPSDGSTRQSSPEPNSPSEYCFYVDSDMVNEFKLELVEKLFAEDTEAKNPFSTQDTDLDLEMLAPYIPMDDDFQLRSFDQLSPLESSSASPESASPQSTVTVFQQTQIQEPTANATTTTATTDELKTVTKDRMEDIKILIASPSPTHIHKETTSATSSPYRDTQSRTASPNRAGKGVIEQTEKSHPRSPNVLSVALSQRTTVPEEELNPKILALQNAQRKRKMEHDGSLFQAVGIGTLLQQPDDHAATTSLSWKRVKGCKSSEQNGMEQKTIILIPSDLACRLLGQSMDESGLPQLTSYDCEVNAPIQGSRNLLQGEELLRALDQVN
Regarding `O=c1cc(-c2ccccc2)oc2ccc3ccccc3c12`, the molecule was classed as inactive.
As a reminder, the AC50 is the midpoint of the concentration-response curve, whichever way the signal moves. As to `O=C(Nc1ccc(Cl)c(Cl)c1)c1cc(Cl)cc(Cl)c1O`, the AC50 is 0.378 µM (active).
In the case of `c1ccc2c(c1)CCC2`, the AC50 was 36.5 µM (active).
Still for that read-out and setting: next, `O=C1Cc2ccccc2N1c1c(Cl)cccc1Cl`: 75.3 µM (active); `Clc1ccc(Nc2nnc(Cc3ccncc3)c3ccccc23)cc1`: 15.8 µM (active).
`Brc1cc(Br)c(Oc2c(Br)cc(Br)c(Br)c2Br)cc1Br`: the molecule was classed as inactive.
The same measure, in the same setting: next, `C=CC(=O)OCCC(F)(F)C(F)(F)C(F)(F)C(F)(F)C(F)(F)C(F)(F)F`: “inactive”.
For the molecule `O=C(C=C(O)C(F)(F)F)C(F)(F)F`, the outcome was inactive.
Take `Nc1cc(Cl)c(-c2cc(Cl)c(N)cc2Cl)cc1Cl`: the result was inactive.
On to `CCC(=O)C=Cc1ccc(OC)cc1`, for which the AC50 was 62.7 µM (active).
On to `COC(O)c1ccccc1` (stereo not given), for which the molecule was classed as inactive.
On to `CC1CCC(C(=O)O)CC1` (stereo not given), for which the molecule was classed as inactive.
With `CC1CNCC(C)O1` (stereo not given), the outcome was inactive.
For the molecule `Cc1ccc(N=Nc2c(O)ccc3ccccc23)c(C)c1`, the half-maximal activity concentration (AC50) was 13.2 µM (active).
As to `Nc1ccc(O)c(C(=O)O)c1`, the call was inactive.
For the molecule `Cc1[nH]nc2c1N=C(c1ccccc1Cl)c1cc([N+](=O)[O-])ccc1N2`, the result was inactive.
Take `O=C(O)C(=O)O`: the call was inactive.
Consider `CCc1cccc(CC)c1N(COC)C(=O)CS(=O)(=O)O`, for which the molecule was called inactive.
Turning to `Clc1ccc2c(Cl)ccnc2c1`, the call was inactive.
As for `COC1=CC(=O)C[C@@H](C)[C@]12Oc1c(Cl)c(OC)cc(OC)c1C2=O`, the AC50 is 26.6 µM (active).
For the molecule `O=C(Nc1cccc([N+](=O)[O-])c1)c1cc2ccccc2cc1O`, the molecule was called inactive.
Take `CCc1cccc(CC)c1NC(=O)C(=O)O`: the molecule was called inactive.
For the molecule `O=CC(F)(F)C(F)(F)C(F)(F)F`, the call was inactive.
Still for that read-out and setting: next, `CCCCCCc1ccc(N)cc1`: “inactive”; `COc1cccc(O)c1`: “inactive”; `FC(F)(F)C1(F)C(F)(F)C(F)(F)C(F)(F)C1(F)F`: “inactive”.
With `C=CC(=O)OCCC(F)(F)C(F)(F)C(F)(F)C(F)(F)C(F)(F)C(F)(F)C(F)(F)C(F)(F)F`, the call was inactive.
`CCCCCc1ccc(O)cc1`: the molecule was called inactive.
On the same count and under the same terms, as for `O=C1OC(=O)c2cc(-c3ccc4c(c3)C(=O)OC4=O)ccc21`, the entry is “inactive”; as for `FC(F)(F)C(F)(F)C(F)(F)C(F)(F)I`, “inactive”.
The same measure, in the same setting: as for `OCCN1CN(CCO)CN(CCO)C1`, the entry is “inactive”; as for `Oc1c(Cl)cc(Cl)cc1Sc1cc(Cl)cc(Cl)c1O`, “inactive”; as for `COc1cc([N+](=O)[O-])ccc1N`, “inactive”.
As for `CC(C)(c1ccc(Oc2ccc(N)cc2)cc1)c1ccc(Oc2ccc(N)cc2)cc1`, the call was inactive.
Take `CCCC=O`: the call was inactive.
On to `CCCCCCCCC(C)=O`, for which the call was inactive.
For `NC(C(F)(F)F)C(F)(F)F`, the result was inactive.
As to `Cc1ccc(C)c(S(=O)(=O)O)c1`, the call was inactive.
